Screening results from PubChem.
This is one part of a sample in which hits are shown more often than they occur.
Cruzain noTriton – qHTS Assay for Promiscuous and Specific Inhibitors of Cruzain (without detergent) | Cruzipain (Trypanosoma cruzi), P25779 | purified cruzain, Z-FR-AMC fluorescence, no detergent | Potency, µM, without a hit: max response, negative = inhibition, most hits filed as inhibitors | actives 2.3% (n = 200,000) | AID 1476, 2009;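 further: plate controls were enzyme without inhibitor for no effect and buffer without enzyme for full effect; nearly all actives have a fitted effect of over 40% in size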
Target sequence (P25779 123-467 limits assumed): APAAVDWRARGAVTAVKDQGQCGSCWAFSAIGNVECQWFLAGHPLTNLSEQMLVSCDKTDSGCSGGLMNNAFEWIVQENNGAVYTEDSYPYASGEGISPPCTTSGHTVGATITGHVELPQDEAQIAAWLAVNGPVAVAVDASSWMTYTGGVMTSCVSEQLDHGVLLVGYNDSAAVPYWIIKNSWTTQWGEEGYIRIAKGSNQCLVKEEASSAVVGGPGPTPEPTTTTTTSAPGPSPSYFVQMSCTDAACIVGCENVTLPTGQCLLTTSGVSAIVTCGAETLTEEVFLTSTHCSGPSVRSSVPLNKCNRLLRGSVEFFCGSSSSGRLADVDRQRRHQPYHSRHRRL
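Detergent-free condition (0.00005% Triton X-100) in acetate buffer pH 5.5 with DTT. 1.5 nM enzyme and compound were pre-mixed 15 min, then 2 uM Z-FR-AMC substrate added; reaction progress from fluorescence change between first and third reads (60 s).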
Giardia FBPA inh – qHTS Assay for Inhibitors of Fructose-1,6-bisphosphate Aldolase from Giardia Lamblia; actives 0.71% (n = 290,000); purified Giardia FBPA; Potency, µM (titrated, usually from 59.6 µM), without a hit: top-dose activity, negative = inhibition, hits mostly inhibitors; AID 2451, 2010; A8B2U2; further: nearly all actives have a fitted effect of over 55% in size
Target sequence (A8B2U2 whole entry, looked up): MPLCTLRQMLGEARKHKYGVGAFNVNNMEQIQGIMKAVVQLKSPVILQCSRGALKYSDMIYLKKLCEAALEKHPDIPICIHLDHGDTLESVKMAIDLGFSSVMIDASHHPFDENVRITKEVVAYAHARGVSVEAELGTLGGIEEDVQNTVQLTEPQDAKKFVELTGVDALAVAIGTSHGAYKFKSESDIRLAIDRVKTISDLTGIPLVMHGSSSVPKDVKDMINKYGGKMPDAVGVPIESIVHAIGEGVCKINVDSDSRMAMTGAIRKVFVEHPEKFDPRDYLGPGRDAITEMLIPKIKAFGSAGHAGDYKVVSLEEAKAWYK
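40 nM FBPA preincubated 10 min at RT with compound (up to 57.5 uM final), then substrate plus GAPDH/TPI/NAD/arsenate coupling and diaphorase/resazurin added. Fluorescence read after 20 min at RT, 525/598 nm.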
Cruzain Triton – qHTS Assay for Promiscuous and Specific Inhibitors of Cruzain (with detergent). Potency, µM, inactives show max response, negative = inhibition, most hits filed as inhibitors. purified cruzain, Z-FR-AMC fluorescence, 0.01% Triton. Cruzipain (Trypanosoma cruzi), P25779. actives 0.43% (n = 200,000);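 further: plate controls were neutral wells for no effect and buffer without enzyme for full effect; nearly all actives have a fitted effect of over 40% in size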
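Z-FR-AMC hydrolysis (2 uM substrate) by cruzain (1.5 nM) monitored kinetically at ex 360/em 450 nm after 15 min room-temperature compound exposure; 0.01% Triton X-100, pH 5.5, 5 mM DTT.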
An asterisk follows results filed as active; ? = inconclusive; . = no result given; [ ] = dose if it differs, or a comment. The call rests on the fitted dose curve; in most records, active means well fitted curve in the direction sought with a large enough effect; inconclusive means small, poorly fitted or top-dose-only effect, or another doubt; inactive means no such curve, though single readings can be large; an effect the other way counts as inactive or inconclusive. Unless noted, on the % scale 0 is the no-effect control and ±100 the full control effect; potency means the concentration at half of the fitted maximal effect.

SMILES	Cruzain noTriton	Giardia FBPA inh	Cruzain Triton
Cn1c(N)c(N2CCCCC2)c(=O)n(CC(=O)Nc2ccc(Cl)c(Cl)c2)c1=O	-4%	-1%	-1%
Cc1cc(C)c(NC(=O)C(C)n2nc(-c3ccc(C)c(C)c3)ccc2=O)c(C)c1 (stereo not given)	28%	.	-1%
CCOC(=O)C1=CN(C(=O)OC(C)(C)C)C(CN2C(=O)COCC2=O)C1 (stereo not given)	.	7%	.
Cc1ccc(OCCn2cc(C=O)c3ccccc32)cc1	.	1%	.
C[C@H](NC(=O)N1CCc2nc(-c3ccccc3)c3c(c2C1)CO[C@@H](C)C3)c1ccccc1	.	5%[12.9 µM]	.
O=C(CSc1nc(-c2ccccc2)nc2c1Cc1ccccc1O2)Nc1ccccc1	25µM*	0%	9%
Cc1cc(C2(c3cc(C)c(O)cc3C)OS(=O)(=O)c3ccccc32)c(C)cc1O	8%	.	-8%
Cc1c(C(=O)Nc2cccc(C(F)(F)F)c2)sc2nc[nH]c(=O)c12	9%	.	-8%
CC(C)(C)OC(=O)N1CCC(c2c(C(=O)NC3CCCCC3)cnn2-c2cccc(Cl)c2)CC1	8%	.	-6%
COC(=O)/C=C\CCc1coc(/C=C\CNC(=O)OC)n1	.	-1%[12.9 µM]	.
COc1cccc(-n2c(SCC(=O)Nc3cccc(C)c3)nc3c([nH]c4ccccc43)c2=O)c1	32µM*	.	0%
CC(OC(=O)c1ccccc1Br)C(=O)Nc1nc(-c2cccc([N+](=O)[O-])c2)cs1 (stereo not given)	?	5%	0%
CC(C)(C)c1ccc(C(=O)Nc2nnc(Cc3c[nH]c4ccccc34)s2)cc1	?	1%	6%
O=C1c2ccccc2C(=O)c2c(O)c(O)cc(O)c21	-14%	?	?
Cn1c(=O)n2n(c1=O)[C@H]1[C@H](O)[C@H]3O[C@@H]3/C(=N/OC[C@@H](O)COCc3ccco3)[C@@H]1CC2	.	0%[12.9 µM]	.
N#Cc1c(NC(=O)CCC(=O)O)sc2c1CCCC2	4%	7%	-1%
CCN(CC)/[N+]([O-])=N/Oc1cc(O/N=[N+](\[O-])N(C)C)c([N+](=O)[O-])cc1[N+](=O)[O-]	.	2%	.
O=C1N/C(=N\N=C\c2ccc3ncccc3c2)SC1Cc1ccc(SC(F)F)cc1 (stereo not given)	16µM*	-9%	25µM*
CC[C@H](C)[C@H](NC(=O)[C@H](CC(C)C)NC(=O)[C@@H](N)CO)C(=O)NCC(=O)N[C@@H](CCCN=C(N)N)C(=O)N[C@@H](CC(C)C)C(=O)O	.	4%	.
COc1ccc(OC)c(NC(=O)N2CCC3(CC2)Oc2ccccc2C(=O)N3Cc2ccccc2F)c1	-3%	.	-10%
O=C(Nc1cccc(C(=O)OCc2cc(=O)n3c4c(sc3n2)CCCC4)c1)c1cccc(F)c1	-6%	.	1%
CCOC(=O)c1[nH]c2ccccc2c1NC(=O)c1ccc(OC(C)C)cc1	18%	.	-15%
O=C(CN1CCN(c2nc(-c3ccccc3)cs2)CC1)Nc1ccc2c(c1)OCO2	25µM*	0%	2%
O=C(CC1S/C(=N/N=C/C=C/c2ccccc2)NC1=O)Nc1ccc(Cl)c(Cl)c1 (stereo not given)	6.3µM*	5%	-1%
CCCOc1ccc(/C=C/C(=O)Nc2ccc([N+](=O)[O-])cc2C)cc1	25µM*	3%	2%
SMILES	Cruzain noTriton	Giardia FBPA inh	Cruzain Triton
COc1ccc(Nc2ncc3c(n2)CCN(Cc2cccc(F)c2F)C3)c(OC)c1	-6%	.	1%
COc1ccc(C2/C=C\CN(Cc3ccccc3)C(C)C(=O)N2Cc2ccc(F)cc2)cc1 (stereo not given)	.	-4%	.
O=C(CSc1nc2c([nH]c3ccccc32)c(=O)n1-c1ccccc1F)Nc1cccc(Cl)c1	13µM*	.	0%
O=[N+]([O-])c1cccc(/C=N/Nc2nnc(-c3ccccc3)c(-c3ccccc3)n2)c1	7.9µM*	-6%	-5%
CCOC(=O)COc1nc(N(C)C)nc(N(C)C)n1	4%	0%	12%
COc1ccc(O[C@H]2C=C[C@@H](c3ccccc3)O[C@H]2CO/N=C(/C)CCC(=O)OC[C@@H]2O[C@H](C#Cc3ccccc3)C=C[C@@H]2Oc2ccc(C)cc2)cc1	.	0%[12.9 µM]	.
C/C(=N/NC(=O)c1ccc2c(c1)OCO2)c1ccc(Br)s1	.	2%	.
COc1cccc(Cn2c(=O)cnc3cnc(Nc4ccccc4)nc32)c1	?	3%	-6%
Cc1ccc(CNc2ncnc3onc(-c4ccc(F)cc4)c23)cc1	2%	.	5%
O=S(=O)(Nc1cc(Sc2ncn[nH]2)c(O)c2ccccc12)c1ccccc1	.	2µM*	.
COc1ccc(OC)c(/C=C(/C#N)c2nc(-c3ccc(-c4ccccc4)cc3)cs2)c1	0%	.	-1%
O=C(O)CSc1cc(NS(=O)(=O)c2ccc(Br)cc2)c2ccccc2c1O	.	7.1µM*	.
O=C(OCC1OC(n2ccc(=O)[nH]c2=O)C(O)C1OC(=O)c1ccccc1)c1ccccc1 (stereo not given)	0%	3%	0%
CCn1c2ccccc2c2cc(NC(=O)C(C)Oc3ccccc3)ccc21 (stereo not given)	?	3%	0%
Cc1nn(CC(=O)N2CCN(c3ccccc3)CC2)c(=O)c2cc3sccc3n12	-2%	.	-1%
COC(=O)C1=C(O)/C(=C\c2ccc(CNC(=O)C(=O)Nc3ccc(C)cc3)o2)N=C1C	17%	?	-9%
CCOc1ccccc1NC(=O)c1nc(SC(C)C)ncc1Cl	-12%	.	-2%
Fc1ccccc1Nc1nc2ccccc2n2nnnc12	25µM*	-7%	0%
Fc1ccccc1COc1ccc(/C=N/NC(=S)NCc2ccccc2)cc1	6.3µM*	5%	-1%
Cc1cc(-c2csc(NC(=O)c3cccc(S(=O)(=O)N(C)C)c3)n2)c(C)n1-c1ccccc1	7.9µM*	-7%	-5%
CSc1nc(N(C)C)nc(N(C#N)CCOC(C)=O)n1	.	7%	.
Cc1ccc(-c2c3c(nc4sc(C(N)=O)c(N)c24)CCC3)cc1	-3%	0%	-10%
